The source made the active and inactive calls.

Consider six molecules from PubChem BioAssay.

The target in one assay is Albumin (Bos taurus) (UniProt P02769). Nature of the assay: compounds binding labelled BSA control protein – biochemical, small-molecule microarray, Alexa647 label, 635/667 nm fluorescence, artefact control for SMM control protein annotation, profiling panel (AID 1118).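 Also: score merges 667 nm emission intensity and signal-to-noise per printed compound spot.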 The conditions noted are these: BSA-A647 binding, fluorescence 635 nm, higher = more signal.
Assay [1] is described as follows: probe aXIP binding to arrayed compounds – biochemical, NeuroSMM set, 635/667 nm fluorescence, primary screen (AID 1119).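 Also: probe is the protein aXip251-270 applied at 1 µg/mL to compound-printed slides; binding of probe to printed compounds measured as 667 nm fluorescence plus signal to noise.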 Conditions: small-molecule microarray, higher = more signal, called active from +8 up or from −8 down.
Assay [2] can be described thus: probe aNOTCH3 binding on compound microarray – biochemical, small-molecule microarray, 635/667 nm fluorescence, primary screen (AID 1120).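 Also: probe is a biotin-tagged antibody raised against NOTCH3 rather than NOTCH3 protein; score merges spot fluorescence near 667 nm with spot signal to noise.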 The conditions noted are these: higher = more signal.
Assay [3] can be described thus: probe aNOTCH2 binding on compound microarray – biochemical, small-molecule microarray, 635/667 nm fluorescence, primary screen (AID 1121).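 Also: score merges feature fluorescence read at 667 nm with its signal to noise.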 The conditions noted are these: higher = more signal.
Assay [4] has as its target Carbonic anhydrase 2 (Homo sapiens) (UniProt P00918). As to the kind of experiment: compounds binding carbonic anhydrase 2 – biochemical, small-molecule microarray, Alexa647-labelled CAII, profiling panel (AID 1122). Conditions: CAII-A647 binding fluorescence, higher = more signal.
Assay [5] in a line: COS7 lysate on small-molecule microarray, probe aHis, 635 nm (AID 1123).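 Also: z-score combines 667nm fluorescence intensity with signal-to-noise per printed compound spot.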 Conditions: COS7 cell lysate, fluorescence, higher = more signal.
Assay [6] can be described thus: probe aLAP1 signal on lysate-treated microarray – cell lysate, small-molecule microarray, COS7 lysate, primary screen (AID 1124).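 Also: lysate comes from COS7 cells expressing LAP1 and is applied at 0.3 µg/mL; score merges spot fluorescence near 667 nm with signal-to-noise over triplicate slides.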 Conditions: probe aLAP1, fluorescence, higher = more signal.
The test system of another assay is Sam68 (KHDRBS1). As to the kind of experiment: compounds binding KHDRBS1 protein – biochemical, small-molecule microarray, 635 nm fluorescence, primary screen (AID 1125).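 Also: score merges 667 nm channel intensity with signal to noise over triplicate slides.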 Conditions: higher = more signal.
For assay [7], the system named is Chordin-like protein 2 (CHRDL2). As to the kind of experiment: compounds binding chordin-like 2 – biochemical, small-molecule microarray, 635 nm fluorescence, primary screen (AID 1126).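 Also: printed compound slides probed with Chrdl2 protein at 4 µg/mL for 1 h at 4 C; score merges 667 nm emission intensity with signal to noise over three replicate slides.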 Conditions: fluorescence 635 nm, higher = more signal.
In assay [8] the target is Concanavalin-A (Canavalia ensiformis) (UniProt P02866). As to the kind of experiment: compounds binding concanavalin A lectin – biochemical, small-molecule microarray, Alexa647 label, 635 nm, artefact control for SMM control protein annotation, primary screen (AID 1127).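 Also: z combines 667 nm emission intensity with signal-to-noise across three replicate slides.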 The conditions noted are these: ConA-A647 binding fluorescence, higher = more signal.
A short description of assay [9]: compounds binding Alexa647 anti-His antibody – biochemical, small-molecule microarray, 635 nm fluorescence, artefact control for SMM control protein annotation, primary screen (AID 1128).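 Also: score merges feature fluorescence with signal-to-noise for each printed compound spot.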 Conditions: higher = more signal.
Assay [10] concerns Human papillomavirus type 1a E7 protein (residues 1-88). Nature of the assay: HPV1a E7 small-molecule binders, primary screen, biochemical, small-molecule microarray, residues 1-88, 635 nm (AID 1129). The conditions noted are these: small-molecule microarray binding, fluorescence 635 nm; higher = more signal.
Assay [11] deals with Focal adhesion kinase 1 (Homo sapiens) (UniProt Q05397). Nature of the assay: PTK2 protein binding on printed compound slides – biochemical, small-molecule microarray, 635/667 nm fluorescence, BSA, DTT, primary screen (AID 1130).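 Also: composite of spot emission at 667 nm and signal to noise over triplicate slides.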 The conditions noted are these: 635 nm fluorescence, higher = more signal.
Assay [12] has as its system Fibrinogen (Alexa647-labelled). Nature of the assay: Alexa647-fibrinogen binding to printed small molecules – biochemical, small-molecule microarray, 635/667 nm fluorescence, artefact control for SMM control-protein annotation, profiling panel (AID 1131).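 Also: z-score merges 667 nm fluorescence with per-spot signal-to-noise over triplicate slides.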 The conditions noted are these: fibrinogen-A647 binding fluorescence, higher = more signal.
In assay [13] the target is Follistatin (Homo sapiens) (UniProt P19883). As to the kind of experiment: FST protein binding to printed compounds – biochemical, small-molecule microarray, 635/667 nm fluorescence, primary screen (AID 1132). Conditions: 635 nm fluorescence, higher = more signal.
Assay [14] deals with Fibroblast growth factor 2 (Homo sapiens) (UniProt P09038). As to the kind of experiment: basic fibroblast growth factor binding to printed compounds – biochemical, small-molecule microarray, 635/667 nm fluorescence, primary screen (AID 1133). Conditions: FGF2, fluorescence 635/667, higher = more signal.
Assay [15] can be described thus: JC-1 mitochondrial potential readout, lung cancer cells – cell-based, A549, JC-1 fluorescence, basal, 24 h, 100 nL, profiling panel (AID 1138).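 Also: A549 lung adenocarcinoma cells under basal conditions with no added stimulus; test concentration not given here.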 The conditions noted are these: higher = more signal.
The next assay has as its system Lefty1. As to the kind of experiment: Lefty1 protein binding to printed compounds – biochemical, small-molecule microarray, 635/667 nm fluorescence, primary screen (AID 1139). Conditions: fluorescence 635/667, higher = more signal.
The test system of assay [16] is wheat germ agglutinin (Triticum aestivum), Alexa647-labelled. As to the kind of experiment: Alexa647-WGA lectin binding to printed small molecules – biochemical, small-molecule microarray, 635/667 nm fluorescence, artefact control for SMM control-protein annotation, profiling panel (AID 1140).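 Also: score merges 667 nm feature emission with signal to noise over triplicate slides.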 The conditions noted are these: WGA-A647 binding, 635 nm fluorescence, higher = more signal.

Assay [17] addresses Luciferin 4-monooxygenase (Photinus pyralis) (UniProt P08659). As to the kind of experiment: inhibition of purified Photinus pyralis luciferase – biochemical, luminescence, purified enzyme, 2006 set, primary screen (AID 1141).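 Also: cell-free assay with purified firefly luciferase at 100 ng per well in PBS; test concentration not given here.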 The conditions noted are these: purified firefly luciferase, SteadyGlo luminescence, 30 min; higher = more signal, called active from +8 up or from −8 down.

Sequence of Albumin (Bos taurus) (P02769 whole entry, looked up): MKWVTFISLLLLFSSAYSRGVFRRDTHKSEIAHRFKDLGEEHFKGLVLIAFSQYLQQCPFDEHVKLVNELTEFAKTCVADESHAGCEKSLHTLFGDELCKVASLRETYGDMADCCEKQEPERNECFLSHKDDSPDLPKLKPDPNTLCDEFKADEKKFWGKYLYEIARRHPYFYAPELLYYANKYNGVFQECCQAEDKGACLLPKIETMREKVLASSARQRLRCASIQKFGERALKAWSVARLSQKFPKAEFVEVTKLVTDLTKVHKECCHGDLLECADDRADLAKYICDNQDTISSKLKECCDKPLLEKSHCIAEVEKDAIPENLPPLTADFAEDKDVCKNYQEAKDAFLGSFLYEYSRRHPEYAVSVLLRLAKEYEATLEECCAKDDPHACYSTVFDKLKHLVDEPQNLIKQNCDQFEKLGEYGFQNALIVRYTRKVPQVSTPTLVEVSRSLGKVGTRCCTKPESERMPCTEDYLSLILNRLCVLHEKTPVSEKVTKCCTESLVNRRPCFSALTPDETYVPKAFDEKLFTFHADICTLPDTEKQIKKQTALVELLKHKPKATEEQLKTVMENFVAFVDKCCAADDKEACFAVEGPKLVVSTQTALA
Sequence of Follistatin (Homo sapiens) (P19883 whole entry, looked up): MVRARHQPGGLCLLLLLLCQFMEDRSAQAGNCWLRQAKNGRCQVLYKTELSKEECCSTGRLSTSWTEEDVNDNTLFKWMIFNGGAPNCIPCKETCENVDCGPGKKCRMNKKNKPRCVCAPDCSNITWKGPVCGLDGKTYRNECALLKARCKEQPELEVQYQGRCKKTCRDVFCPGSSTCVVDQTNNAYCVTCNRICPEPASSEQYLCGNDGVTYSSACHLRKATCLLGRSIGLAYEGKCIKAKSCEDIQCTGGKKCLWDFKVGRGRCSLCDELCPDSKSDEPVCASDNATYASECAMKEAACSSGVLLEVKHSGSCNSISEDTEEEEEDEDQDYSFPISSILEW
Sequence of Focal adhesion kinase 1 (Homo sapiens) (Q05397 whole entry, looked up): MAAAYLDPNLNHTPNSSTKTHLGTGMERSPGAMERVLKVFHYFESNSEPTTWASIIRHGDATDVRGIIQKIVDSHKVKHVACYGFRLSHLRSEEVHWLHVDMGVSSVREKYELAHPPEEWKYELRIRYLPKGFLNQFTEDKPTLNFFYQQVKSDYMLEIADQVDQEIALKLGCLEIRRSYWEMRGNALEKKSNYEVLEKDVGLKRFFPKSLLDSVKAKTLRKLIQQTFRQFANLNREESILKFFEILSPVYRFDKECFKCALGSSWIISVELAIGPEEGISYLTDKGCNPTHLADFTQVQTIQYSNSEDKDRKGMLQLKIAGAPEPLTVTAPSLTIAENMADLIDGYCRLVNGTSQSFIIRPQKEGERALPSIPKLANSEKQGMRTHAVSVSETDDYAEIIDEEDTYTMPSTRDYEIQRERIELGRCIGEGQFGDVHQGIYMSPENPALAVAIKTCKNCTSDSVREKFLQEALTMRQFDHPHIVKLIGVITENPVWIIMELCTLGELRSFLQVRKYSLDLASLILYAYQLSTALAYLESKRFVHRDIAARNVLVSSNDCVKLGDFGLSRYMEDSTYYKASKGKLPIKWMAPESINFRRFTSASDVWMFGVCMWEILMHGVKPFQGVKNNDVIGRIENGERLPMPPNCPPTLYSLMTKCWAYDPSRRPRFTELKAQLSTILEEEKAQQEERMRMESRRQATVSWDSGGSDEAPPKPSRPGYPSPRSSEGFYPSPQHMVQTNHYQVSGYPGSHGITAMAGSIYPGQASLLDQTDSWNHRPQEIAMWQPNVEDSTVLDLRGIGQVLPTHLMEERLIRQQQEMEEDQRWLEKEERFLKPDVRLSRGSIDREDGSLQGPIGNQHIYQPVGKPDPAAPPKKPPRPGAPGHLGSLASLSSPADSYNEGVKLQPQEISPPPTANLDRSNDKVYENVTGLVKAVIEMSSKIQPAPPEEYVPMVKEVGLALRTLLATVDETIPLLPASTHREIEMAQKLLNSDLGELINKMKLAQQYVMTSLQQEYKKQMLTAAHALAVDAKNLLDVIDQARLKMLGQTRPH
Sequence of Concanavalin-A (Canavalia ensiformis) (P02866 whole entry, looked up): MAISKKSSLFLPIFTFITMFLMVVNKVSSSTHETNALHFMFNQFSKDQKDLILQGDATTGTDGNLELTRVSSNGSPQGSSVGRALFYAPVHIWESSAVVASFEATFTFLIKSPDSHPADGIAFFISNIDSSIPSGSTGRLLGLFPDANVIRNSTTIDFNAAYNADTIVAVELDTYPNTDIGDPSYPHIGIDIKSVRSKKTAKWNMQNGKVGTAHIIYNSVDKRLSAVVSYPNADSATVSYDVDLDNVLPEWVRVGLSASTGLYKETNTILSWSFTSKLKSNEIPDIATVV
Sequence of Fibroblast growth factor 2 (Homo sapiens) (P09038 whole entry, looked up): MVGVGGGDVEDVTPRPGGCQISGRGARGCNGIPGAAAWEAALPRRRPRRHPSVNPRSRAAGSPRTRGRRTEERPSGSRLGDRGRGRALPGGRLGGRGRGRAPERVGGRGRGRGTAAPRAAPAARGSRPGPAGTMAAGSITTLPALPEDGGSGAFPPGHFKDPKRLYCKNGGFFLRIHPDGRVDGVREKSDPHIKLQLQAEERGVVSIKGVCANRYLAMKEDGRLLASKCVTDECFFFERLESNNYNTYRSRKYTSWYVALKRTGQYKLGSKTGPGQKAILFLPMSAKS
Sequence of Luciferin 4-monooxygenase (Photinus pyralis) (P08659 whole entry, looked up): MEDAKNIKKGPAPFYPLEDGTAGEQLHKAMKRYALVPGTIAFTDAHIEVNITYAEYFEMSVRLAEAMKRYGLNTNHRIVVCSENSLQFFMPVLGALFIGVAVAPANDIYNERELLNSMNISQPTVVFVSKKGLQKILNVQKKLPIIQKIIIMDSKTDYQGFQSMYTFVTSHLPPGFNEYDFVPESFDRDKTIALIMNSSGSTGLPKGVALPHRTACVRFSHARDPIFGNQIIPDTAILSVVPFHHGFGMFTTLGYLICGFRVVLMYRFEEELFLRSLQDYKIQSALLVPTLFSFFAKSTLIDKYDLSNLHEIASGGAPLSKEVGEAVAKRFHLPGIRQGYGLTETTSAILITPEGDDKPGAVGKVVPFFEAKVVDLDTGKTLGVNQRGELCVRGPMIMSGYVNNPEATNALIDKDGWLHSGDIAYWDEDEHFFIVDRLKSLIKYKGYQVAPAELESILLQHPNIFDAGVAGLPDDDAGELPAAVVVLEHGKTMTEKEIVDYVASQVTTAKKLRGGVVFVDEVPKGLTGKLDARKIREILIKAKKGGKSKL

Turning to `CCCCCCCCCCC(O)C1C=CC2C(=O)N(C)C(=O)C2N1NC(=O)OC(C)(C)C` (stereo not given), the composite z-score with Albumin (Bos taurus) is 0.682; in assay [2] it was -0.0077; in [3], -0.124; in [4] it was 0.344; in assay [5] it was 1.24; in assay [6] it was -0.45. For the same molecule, the composite z-score with Sam68 (KHDRBS1) is 0.717; in [7], -0.409; in assay [8], 1.12; in assay [9] it was 0.179; in [10], 0.995; in assay [11], 0.723. Besides, the composite z-score was 0.907 in assay [12]; -0.406 in [13]; -0.531 in assay [14]; -0.19 in the assay on Lefty1; 0.474 in assay [16]. Besides, the composite Z-score in [1] is 0.245 (inactive). Besides, the z-score was -1.2 in assay [15] and -1.33 (inactive) in assay [17].
For the molecule `COc1cccc(/C=C/C=O)c1`, the composite z-score is 0.865 with Albumin (Bos taurus); 0.147 in assay [2]; 0.142 in assay [3]; -0.124 in assay [4]; 0.155 in assay [5]; -0.12 in assay [6]. The composite z-score in the assay with Sam68 (KHDRBS1) was -0.146; in [7], 0.552; in assay [8], -0.52; in assay [9], 0.0592; in assay [10] it was 0.203; in assay [11], -0.0159. The composite z-score in assay [12] is -1.77; in assay [13], 0.261; in assay [14], 0.316; in the assay on Lefty1, -0.0262; in assay [16], 0.205. For the same molecule, in assay [1], the composite Z-score was -0.245 (inactive). Besides, the z-score is 1.47 in assay [15] and -1.36 (inactive) in assay [17].
Regarding `C[C@@H]1ON(c2ccc(C(=O)OC(C)(C)C)cc2)[C@H](c2ccc(O)cc2)[C@H]1C(=O)N1C(=O)OC[C@H]1Cc1ccccc1`, the composite z-score with Albumin (Bos taurus) was 0.31; in assay [2], 0.0836; in assay [3] it was -0.0449; in [4] it was 0.217; in [5], 0.58; in assay [6] it was 0.581. Besides, the composite z-score was determined as 1.31 with Sam68 (KHDRBS1); 0.448 in [7]; 1.03 in [8]; 0.249 in assay [9]; 1.03 in assay [10]; 0.437 in [11]. In addition, the composite z-score was found to be 0.584 in assay [12]; 0.472 in assay [13]; 0.382 in assay [14]; 1.29 with Lefty1; 0.828 in assay [16]. In assay [1], the composite Z-score is 0.522 (inactive). For the same molecule, the z-score in assay [15] was -1.49; in [17], -0.416 (inactive).
`O=C(NCCCCCNC(=O)/C(Cc1ccccc1)=N/O)OCc1ccccc1`: the composite z-score with Albumin (Bos taurus) is -0.0396; in assay [2], -0.165; in assay [3] it was -0.195; in [4], -0.162; in [5] it was -0.564; in assay [6], 0.148. The composite z-score was -0.0603 in the assay with Sam68 (KHDRBS1); 0.366 in [7]; -0.485 in [8]; 0.0971 in [9]; 0.0944 in assay [10]; 0.433 in assay [11]. The composite z-score in [12] is 0.106; in assay [13] it was 0.27; in assay [14], 0.003; in the assay with Lefty1, 0.289; in assay [16] it was -0.0398. Also, the composite Z-score in assay [1] was -0.136 (inactive). Moreover, the results for the z-score in [15] and in assay [17] were 0.552 and 0.209 (inactive), respectively.
In the case of `O=C1N(Cc2ccccc2)Cc2ccccc2[C@@H]2OC(c3ccc(OCCCO)cc3)=N[C@]12CCS(=O)(=O)c1ccccc1`, the composite z-score was -0.0561 in the assay with Albumin (Bos taurus); 0.0876 in assay [2]; 0.0607 in [3]; 0.484 in [4]; 2.23 in assay [5]; 0.0984 in assay [6]. In addition, the composite z-score in the assay with Sam68 (KHDRBS1) amounted to 1.25; in assay [7] it was 0.068; in assay [8] it was 0.888; in assay [9], 0.624; in assay [10], 1.19; in assay [11], 0.389. The composite z-score is 0.768 in [12]; 0.953 in assay [13]; 1.4 in [14]; -0.0333 in the assay with Lefty1; 1.04 in assay [16]. Also, the composite Z-score in assay [1] was 1.52 (inactive). Also, the results for the z-score in [15] and in assay [17] were -0.461 and -0.929 (inactive), respectively.
Turning to `CO[C@H]1O[C@H](CO)[C@@H](OC(=O)Nc2ccc3c(c2)OCO3)[C@H](OC(=O)c2cc3ccccc3[nH]2)[C@H]1OC(=O)c1cc2ccccc2[nH]1`, the composite z-score in the assay with Albumin (Bos taurus) is 0.429; in assay [2] it was -0.0932; in [3], -0.0875; in [4], 0.402; in assay [5] it was -0.0481; in assay [6] it was 0.0757. Moreover, the composite z-score in the assay on Sam68 (KHDRBS1) was 0.12; in assay [7], 0.725; in [8], -0.391; in assay [9], 0.935; in [10] it was -0.174; in assay [11] it was 0.622. For the same molecule, the composite z-score in assay [12] was -0.3; in assay [13] it was 0.372; in [14], 0.791; with Lefty1, 0.366; in assay [16], -0.0971. Further, the composite Z-score in [1] is 0.993 (inactive). Further, the z-score was -1.56 in [15] and -2.78 (inactive) in assay [17].
